Experiment [1] in a line: fungal growth arrest, C. neoformans – Alamar Blue, cherry-picks, dose response (AID 686998;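 active means falling signal with fitted half-maximal potency no higher than twice the top valid tested dose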).
Experiment [2] is described as follows: C. neoformans lysis by adenylate kinase leakage – AK release luminescence, cherry-picks, dose response (AID 687000;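 active means fitted dose curve reaches 40% lysis signal rise at or below the highest valid concentration tested for that sample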;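 further: luminescent detection of adenylate kinase leaking from lysed yeast; 0% = median neutral control signal and 100% = double that signal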).
The nature of experiment [3]: viability loss in HepG2 hepatoma cells – cell-based, cherry-picks, set 2, cytotoxicity control, dose response (AID 687002).
A short description of experiment [4]: small molecules captured by biotinylated probe aFSTL3 – biochemical, small-molecule microarray, fluorescence 635/667, stem cell growth factor project, primary screen (AID 1064).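 Further: measures binding of the biotinylated anti-FSTL3 antibody to printed compounds.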 The settings on record: higher = more signal.
Experiment [5] in a line: binders from COS7 lysate, DM2A8 probe, primary screen, torsin A project, cell lysate, small-molecule microarray, fluorescence 635/667 (AID 1065). The note with it: higher = more signal, COS7 lysate expressing mutant human TOR1A.
A short description of experiment [6]: small molecules captured by biotinylated probe aFGF2 – biochemical, small-molecule microarray, fluorescence 635/667, stem cell growth factor project, primary screen (AID 1067).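 Further: measures binding of biotinylated aFGF2 protein to printed compounds on slides; z-score merges feature fluorescence and signal-to-noise across triplicate slides.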 The note with it: higher = more signal.
Experiment [7] can be described thus: small molecules captured by biotinylated probe aFGF10 – biochemical, small-molecule microarray, fluorescence 635/667, stem cell growth factor project, primary screen (AID 1071).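 Further: score merges 667 nm spot intensity and signal to noise from triplicate slides.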 The settings on record: higher = more signal.
Experiment [8] deals with Neurogenic locus notch homolog protein 2 (Homo sapiens) (UniProt Q04721). Put plainly: small molecules binding Notch2 protein – biochemical, small-molecule microarray, 635 nm fluorescence, stem cell growth factors, primary screen (AID 1073). The settings on record: higher = more signal.
Sequence of Neurogenic locus notch homolog protein 2 (Homo sapiens) (Q04721 whole entry, looked up, canonical isoform): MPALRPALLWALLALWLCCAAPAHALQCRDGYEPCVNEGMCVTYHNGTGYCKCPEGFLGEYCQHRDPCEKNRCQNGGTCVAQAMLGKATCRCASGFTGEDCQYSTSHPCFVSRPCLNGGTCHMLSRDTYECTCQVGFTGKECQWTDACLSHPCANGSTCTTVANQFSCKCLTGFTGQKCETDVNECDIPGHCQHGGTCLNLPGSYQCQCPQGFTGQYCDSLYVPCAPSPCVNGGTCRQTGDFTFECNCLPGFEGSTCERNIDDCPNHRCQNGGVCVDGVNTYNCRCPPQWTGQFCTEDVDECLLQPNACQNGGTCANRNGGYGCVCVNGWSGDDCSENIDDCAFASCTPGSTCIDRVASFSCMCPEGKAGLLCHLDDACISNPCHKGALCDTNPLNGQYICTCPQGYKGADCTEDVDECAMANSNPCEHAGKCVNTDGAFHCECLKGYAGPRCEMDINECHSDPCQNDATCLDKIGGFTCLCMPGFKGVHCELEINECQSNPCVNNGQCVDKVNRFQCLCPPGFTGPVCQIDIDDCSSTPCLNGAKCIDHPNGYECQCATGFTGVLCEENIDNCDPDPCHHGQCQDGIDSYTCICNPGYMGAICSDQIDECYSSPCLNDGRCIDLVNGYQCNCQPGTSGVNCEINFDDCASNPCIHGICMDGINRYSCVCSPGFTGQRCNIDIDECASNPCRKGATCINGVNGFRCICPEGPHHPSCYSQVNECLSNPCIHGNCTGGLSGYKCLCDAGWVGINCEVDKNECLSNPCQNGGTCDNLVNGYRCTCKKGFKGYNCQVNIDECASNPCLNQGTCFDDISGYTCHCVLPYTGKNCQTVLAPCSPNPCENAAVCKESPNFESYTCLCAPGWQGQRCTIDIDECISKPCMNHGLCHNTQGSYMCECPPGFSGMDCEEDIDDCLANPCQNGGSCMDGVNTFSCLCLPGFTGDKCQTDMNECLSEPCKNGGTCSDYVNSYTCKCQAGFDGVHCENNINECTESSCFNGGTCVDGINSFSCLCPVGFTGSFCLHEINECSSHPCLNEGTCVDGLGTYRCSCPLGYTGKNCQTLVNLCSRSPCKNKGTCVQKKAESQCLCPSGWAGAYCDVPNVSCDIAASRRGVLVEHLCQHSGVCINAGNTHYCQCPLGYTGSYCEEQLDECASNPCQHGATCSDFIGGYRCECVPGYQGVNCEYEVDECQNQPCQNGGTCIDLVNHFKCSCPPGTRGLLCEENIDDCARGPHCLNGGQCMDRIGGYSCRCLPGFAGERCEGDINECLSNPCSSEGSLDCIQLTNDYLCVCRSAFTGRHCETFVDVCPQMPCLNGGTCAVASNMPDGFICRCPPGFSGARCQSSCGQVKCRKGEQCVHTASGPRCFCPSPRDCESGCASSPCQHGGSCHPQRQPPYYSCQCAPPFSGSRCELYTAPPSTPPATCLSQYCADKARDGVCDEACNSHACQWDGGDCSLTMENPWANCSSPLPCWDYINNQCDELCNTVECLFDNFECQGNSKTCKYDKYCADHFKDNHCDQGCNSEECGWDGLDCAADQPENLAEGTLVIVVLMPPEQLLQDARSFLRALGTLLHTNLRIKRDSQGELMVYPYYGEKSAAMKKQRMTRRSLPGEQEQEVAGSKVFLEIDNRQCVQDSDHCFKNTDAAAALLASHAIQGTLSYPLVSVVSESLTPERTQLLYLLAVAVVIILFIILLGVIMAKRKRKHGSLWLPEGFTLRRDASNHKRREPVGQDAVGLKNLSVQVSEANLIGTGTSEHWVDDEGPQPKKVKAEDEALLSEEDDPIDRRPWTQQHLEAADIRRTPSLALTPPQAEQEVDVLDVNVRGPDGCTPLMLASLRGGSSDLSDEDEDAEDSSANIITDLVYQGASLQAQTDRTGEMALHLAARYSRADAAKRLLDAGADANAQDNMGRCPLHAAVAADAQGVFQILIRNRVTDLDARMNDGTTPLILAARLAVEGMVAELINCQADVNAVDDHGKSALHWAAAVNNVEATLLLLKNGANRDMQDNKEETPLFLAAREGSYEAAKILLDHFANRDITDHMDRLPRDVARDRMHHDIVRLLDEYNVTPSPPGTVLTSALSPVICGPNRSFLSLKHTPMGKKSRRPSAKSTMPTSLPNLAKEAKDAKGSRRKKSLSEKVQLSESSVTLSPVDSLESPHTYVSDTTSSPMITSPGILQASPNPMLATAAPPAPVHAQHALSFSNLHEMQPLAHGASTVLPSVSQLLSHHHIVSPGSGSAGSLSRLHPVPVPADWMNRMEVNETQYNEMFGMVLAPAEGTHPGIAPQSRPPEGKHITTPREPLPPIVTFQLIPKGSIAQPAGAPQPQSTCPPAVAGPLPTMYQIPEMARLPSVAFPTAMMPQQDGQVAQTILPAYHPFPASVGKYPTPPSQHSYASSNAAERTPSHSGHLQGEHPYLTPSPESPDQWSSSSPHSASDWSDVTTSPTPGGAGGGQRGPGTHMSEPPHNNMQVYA
Experiment [9] addresses Pro-neuregulin-1, membrane-bound isoform (Homo sapiens) (UniProt Q02297). Description: small molecules binding neuregulin-1 protein – biochemical, small-molecule microarray, fluorescence 635/667, psychiatric disease protein project, primary screen (AID 1075).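 Further: score combines 667 nm spot fluorescence with signal to noise.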 The note with it: NRG1 binding, 635 nm fluorescence, higher = more signal.
The subject of experiment [10] is Neuregulin-1 EGF-like domain. Put plainly: small molecules binding NRG1 EGF domain – biochemical, small-molecule microarray, 635 nm fluorescence, primary screen (AID 1081).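 Further: binding of the protein to compounds printed on small-molecule microarray slides.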 The note with it: higher = more signal.
The nature of experiment [11]: FRG1 expression reporter modulators in myotubes – cell-based, C2C12 myotubes, firefly/Renilla luciferase, luminescence, FRG1 inhibition for FSHD, primary screen (AID 1084). The note with it: FRG1 promoter luciferase, higher = more signal, called active from +8 up or from −8 down.
A short description of experiment [12]: small molecules captured by biotinylated probe aFST – biochemical, small-molecule microarray, fluorescence 635/667, stem cell growth factor project, primary screen (AID 1086).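 Further: score merges 667 nm fluorescence with signal-to-noise of each printed compound spot.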 The settings on record: higher = more signal.
Experiment [13] in a line: binders of probe aHhip on microarray, primary screen, stem cell growth factor project, biochemical, small-molecule microarray, fluorescence 635/667 (AID 1087).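 Further: score merges spot fluorescence at 667nm with spot signal to noise ratio.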 The settings on record: higher = more signal.
For experiment [14], the system named is PRMT1 (protein arginine N-methyltransferase 1). Put plainly: small molecules binding arginine methyltransferase PRMT1 – biochemical, small-molecule microarray, 635 nm fluorescence, primary screen (AID 1088).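 Further: binding of Prmt1 protein to compounds spotted on small-molecule microarray slides.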 The note with it: higher = more signal.
A short description of experiment [15]: growth effects on S. cerevisiae YJM789 – YJM789 clinical isolate, OD600, 24 h, basal, primary screen (AID 1089).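 Further: growth of clinical yeast isolate S. cerevisiae YJM 789 seeded 1000 cells per well.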 The settings on record: higher = more signal, called active from +8 up or from −8 down.
A short description of experiment [16]: S. pombe growth modifiers, basal conditions – strain 972, OD600, 24 h, no modulator, primary screen (AID 1090).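 Further: basal condition with compound alone and no growth modifier present.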 The note with it: S. pombe 972 growth, higher = more signal, called active from +8 up or from −8 down.
Experiment [17] in a line: budding yeast growth modifiers under rapamycin – strain BY4716, OD600, 96 h, primary screen (AID 1091). The settings on record: S. cerevisiae BY4716 + rapamycin, higher = more signal, called active from +8 up or from −8 down.
The target in experiment [18] is Torsin-1A-interacting protein 2 (Homo sapiens) (UniProt Q8NFQ8). Description: small molecules binding lysate-expressed LULL1 – cell lysate, human LULL1 lysate, 635/667 nm fluorescence, primary screen (AID 1092).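 Further: probe is lysate of COS7 cells overexpressing human LULL1; score merges per-feature 667 nm fluorescence with signal-to-noise.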 The settings on record: small-molecule microarray, hLULL1 lysate binding, 635 nm fluorescence; higher = more signal.
Sequence of Torsin-1A-interacting protein 2 (Homo sapiens) (Q8NFQ8 whole entry, looked up): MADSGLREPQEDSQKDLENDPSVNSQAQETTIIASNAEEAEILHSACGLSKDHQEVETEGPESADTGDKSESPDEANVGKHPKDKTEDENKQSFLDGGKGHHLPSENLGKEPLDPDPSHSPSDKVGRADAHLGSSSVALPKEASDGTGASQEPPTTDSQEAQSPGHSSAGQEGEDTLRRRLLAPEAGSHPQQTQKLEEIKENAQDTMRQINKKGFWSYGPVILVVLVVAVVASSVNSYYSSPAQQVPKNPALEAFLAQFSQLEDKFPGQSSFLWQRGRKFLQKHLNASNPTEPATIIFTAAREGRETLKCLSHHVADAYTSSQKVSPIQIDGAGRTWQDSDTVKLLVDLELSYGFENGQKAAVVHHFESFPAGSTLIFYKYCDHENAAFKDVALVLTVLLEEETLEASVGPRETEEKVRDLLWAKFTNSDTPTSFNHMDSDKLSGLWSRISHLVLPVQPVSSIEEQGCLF
Experiment [19] can be described thus: optical density change of DRC41 E. coli – strain DRC41, OD650, 24 h, E. coli filamentation project, primary screen (AID 1093).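 Further: MC1000 strain lacking acrAB efflux and sulA so SOS filamentation is blocked.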 The settings on record: E. coli DRC41 growth, higher = more signal, called active from +8 up or from −8 down.

The values below come from PubChem BioAssay.

For some of these results: Entries with a potency or affinity are not part of this list. Inconclusive results are not listed. Calls of active or inactive are those of the source.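 How the source made its calls, unless noted: active means a dose-response fit showing signal loss, with half-maximal concentration no higher than twice the top tested dose; inconclusive means flat fit between 30% and 70% signal loss, or poor fit; inactive means the rest.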

Sequence of Pro-neuregulin-1, membrane-bound isoform (Homo sapiens) (Q02297 whole entry, looked up, the tested form may be a part, canonical isoform): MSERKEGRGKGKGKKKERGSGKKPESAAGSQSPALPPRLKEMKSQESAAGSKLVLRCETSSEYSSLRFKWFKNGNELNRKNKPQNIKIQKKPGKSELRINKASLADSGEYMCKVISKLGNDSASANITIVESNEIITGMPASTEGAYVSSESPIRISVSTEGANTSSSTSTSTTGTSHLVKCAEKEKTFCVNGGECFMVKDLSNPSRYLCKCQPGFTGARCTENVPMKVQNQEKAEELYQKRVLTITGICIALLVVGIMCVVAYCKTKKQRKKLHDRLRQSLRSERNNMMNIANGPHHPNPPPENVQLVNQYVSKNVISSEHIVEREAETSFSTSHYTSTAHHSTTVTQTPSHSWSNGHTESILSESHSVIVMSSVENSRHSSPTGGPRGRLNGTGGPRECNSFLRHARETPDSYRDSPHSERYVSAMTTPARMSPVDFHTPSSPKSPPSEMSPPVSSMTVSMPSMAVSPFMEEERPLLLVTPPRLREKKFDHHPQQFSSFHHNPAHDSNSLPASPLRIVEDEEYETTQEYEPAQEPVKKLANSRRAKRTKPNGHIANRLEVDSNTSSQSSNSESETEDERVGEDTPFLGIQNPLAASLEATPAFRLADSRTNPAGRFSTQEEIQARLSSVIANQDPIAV

For `Cc1cccc(C)c1NC(=O)C(CCc1ccccc1)N1CCC(c2ccccc2)CC1` (stereo not drawn), the result in experiment [1], in [2] and in experiment [3] was inactive.

On to `CC(C)CC#Cc1ccc2c(c1)O[C@@H](CN(C)C(=O)C1CCC1)[C@@H](C)CN([C@H](C)CO)S2(=O)=O`, for which the molecule was classed as inactive in [1], in experiment [2] and in experiment [3].

Regarding `COc1ccc([Si](C)(C)[C@H]2[C@H](CC(=O)N(CCO)Cc3ccccc3)O[C@@]3(C(=O)N(Cc4ccc(N5CCOC5=O)cc4)c4ccccc43)[C@@H]2C)cc1`, the composite z-score is 0.0147 in experiment [4]; 0.285 in experiment [5]; -0.105 in experiment [6]; 0.202 in experiment [7]; 0.135 in experiment [8]; 0.869 in experiment [9]. Moreover, the composite z-score in experiment [10] was 1.01; in experiment [12] it was -0.158; in experiment [13], -0.0618; in experiment [14], 0.92; in experiment [18], 1.98. In addition, the z-score is -2.95 (inactive) in [11]; 0.473 (inactive) in experiment [15]; 0.273 (inactive) in experiment [16]; 3.26 (inactive) in experiment [17]; 1.46 (inactive) in experiment [19].

On to `CCCCCN1CC=CC23O[C@@H]4/C=C\CCC(C)OC(=O)C4[C@H]2C(=O)N(CCO)[C@@H]3C1=O` (stereo partly drawn), for which the composite z-score in [4] was 0.767; in experiment [5] it was 2.14; in experiment [6] it was -0.216; in [7], -0.807; in experiment [8], -0.762; in experiment [9] it was 0.77. The composite z-score in experiment [10] was 1.13; in experiment [12] it was -0.639; in experiment [13], -0.16; in experiment [14] it was -0.754; in experiment [18], 1.45. Further, the z-score in experiment [11] was 0.569 (inactive); in [15], -0.139 (inactive); in experiment [16], -1.24 (inactive); in experiment [17] it was -0.0531 (inactive); in [19], 2.35 (inactive).

As for `C=C(CCCC)/C(=C/C[C@@H](OC(=O)c1ccncc1)c1ccc(OCCO)cc1)c1cnc2ccccc2c1`, the composite z-score in experiment [4] was 0.201; in experiment [5] it was 0.379; in experiment [6], 0.0166; in experiment [7], 1.19; in [8] it was 1.48; in experiment [9], 0.227. For the same molecule, the composite z-score was 0.841 in experiment [10]; 0.265 in [12]; -0.176 in [13]; 1.52 in [14]; 0.447 in experiment [18]. For the same molecule, the z-score was -0.723 (inactive) in experiment [11]; 0.594 (inactive) in experiment [15]; -1.59 (inactive) in experiment [16]; 0.524 (inactive) in [17]; 1.48 (inactive) in experiment [19].

With `Cc1ccc(N2C(=O)c3ccccc3[C@](C)(C(=O)NCC(F)(F)F)[C@@H]2c2ccc(CO)cc2)nc1`, the composite z-score was 1.36 in experiment [4]; -0.769 in [5]; -0.128 in experiment [6]; -1.14 in [7]; -1.22 in experiment [8]; 1.64 in experiment [9]. In addition, the composite z-score in experiment [10] was 0.0042; in [12], -0.413; in experiment [13] it was -0.0423; in experiment [14], -0.973; in experiment [18], -0.916. Besides, the z-score is 0.0677 (inactive) in [11]; -0.625 (inactive) in experiment [15]; -0.972 (inactive) in experiment [16]; -0.286 (inactive) in experiment [17]; 1.1 (inactive) in experiment [19].

With `C[C@@H]1CN([C@@H](C)CO)S(=O)(=O)c2ccc(C#Cc3ccccn3)cc2O[C@H]1CN(C)Cc1ccccc1`, the outcome in [1], in experiment [2] and in experiment [3] was inactive.

As to `COc1ccccc1C(=O)Nc1ccc2c(c1)C(=O)N(C)C[C@H](OC)[C@@H](C)CN(CC1CC1)[C@@H](C)CO2`, the call in experiment [1], in [2] and in [3] was inactive.

As to `CN1C(=O)c2cc(NC(=O)Nc3ccc(Cl)cc3)ccc2OC[C@H]2O[C@@H](CC(=O)NCCN3CCCCC3)CC[C@@H]21`, the molecule was called inactive in [1], in experiment [2] and in experiment [3].

On to `COc1ccc(C#Cc2ccc3c(c2)O[C@@H](CN(C)C(C)=O)[C@@H](C)CN([C@H](C)CO)S3(=O)=O)cc1`, for which the result in experiment [1], in [2] and in [3] was inactive.

Take `Cc1ccccc1CN(C)C[C@H]1OCc2cn(nn2)CCCC(=O)N([C@@H](C)CO)C[C@H]1C`: the molecule was called inactive in experiment [1], in [2] and in experiment [3].

As to `CN1C(=O)c2cc(NC(=O)NC3CCCC3)ccc2OC[C@H]2O[C@@H](CC(=O)NC3CCC3)CC[C@@H]21`, the call in experiment [1], in experiment [2] and in experiment [3] was inactive.

`O=C(CN1CCOCC1)N1CC[C@@H]2[C@@H](CO)Nc3ccc(-c4ccccc4F)cc3[C@@H]21`: the call in experiment [1], in experiment [2] and in [3] was inactive.

`COc1cc(C(=O)Oc2ccccc2N)cc(OC)c1OC`: the outcome in [1], in experiment [2] and in experiment [3] was inactive.

For the molecule `COCCNC(=O)C[C@H]1C=C[C@@H](NS(=O)(=O)c2ccc(C)cc2)[C@H](CO)O1`, the outcome in experiment [1], in experiment [2] and in experiment [3] was inactive.

As to `C[C@H](CO)N1C[C@H](C)[C@@H](CN(C)Cc2ccncc2)Oc2ccc(NC(=O)CCC(F)(F)F)cc2C1=O`, the molecule was classed as inactive in [1], in experiment [2] and in experiment [3].

For the molecule `C[C@@H]1CN([C@@H](C)CO)C(=O)Cc2cc(NC(=O)Nc3cccc4ccccc34)ccc2O[C@@H]1CN(C)S(=O)(=O)c1cccs1`, the molecule was called inactive in experiment [1], in experiment [2] and in [3].

For the molecule `C[C@@H]1CN([C@@H](C)CO)C(=O)c2c(c3ccccc3n2C)-c2ccccc2CO[C@@H]1CN(C)S(=O)(=O)c1ccc(Cl)cc1`, the result in experiment [1], in experiment [2] and in experiment [3] was inactive.

For the molecule `COc1cccc(S(=O)(=O)N2C[C@@H](O)COC[C@H]3O[C@H](CC(=O)Nc4ccccc4)CC[C@@H]32)c1`, the result in [1], in experiment [2] and in experiment [3] was inactive.

`CCCC#Cc1ccc2c(c1)O[C@H](CN(C)CCC)[C@H](C)CN([C@@H](C)CO)S2(=O)=O`: the call in [1], in experiment [2] and in [3] was inactive.

For `COc1ccc(C(=O)NC(=S)Nc2cccc(Cl)c2N2CCOCC2)cc1[N+](=O)[O-]`, the molecule was called inactive in [1], in [2] and in [3].

Take `CCC(=O)N(C)C[C@H]1Oc2cc(-c3ccccc3)ccc2S(=O)(=O)N([C@H](C)CO)C[C@H]1C`: the molecule was classed as inactive in experiment [1], in experiment [2] and in [3].

Consider `C[C@@H]1CN([C@@H](C)CO)S(=O)(=O)c2ccc(-c3ccccc3)cc2O[C@H]1CN(C)C(=O)C1CCCCC1`, for which the result in experiment [1], in experiment [2] and in experiment [3] was inactive.

Consider `C[C@H]1CN([C@@H](C)CO)S(=O)(=O)c2ccc(C#Cc3cccc(F)c3)cc2O[C@@H]1CN(C)C(=O)NC1CCCCC1`, for which the molecule was classed as inactive in experiment [1], in experiment [2] and in experiment [3].

Turning to `C[C@H](CO)N1C[C@H](C)[C@H](CN(C)Cc2ccccc2)Oc2cc(C#Cc3ccccn3)ccc2S1(=O)=O`, the call in [1], in experiment [2] and in experiment [3] was inactive.

For `C[C@@H]1CCCCO[C@H](CN(C)Cc2ccc3c(c2)OCO3)[C@H](C)CN([C@H](C)CO)C(=O)c2cc(NC(=O)Nc3cccc4ccccc34)ccc2O1`, the outcome in experiment [1], in experiment [2] and in [3] was inactive.

Consider `O=C(C1CCOCC1)N1CC[C@@H]2[C@H]1c1cc(Br)ccc1N[C@@H]2CO`, for which the molecule was classed as inactive in experiment [1], in [2] and in [3].

For the molecule `CO[C@@H](CN(C)Cc1cc(F)ccc1F)[C@@H](C)CN([C@H](C)CO)S(=O)(=O)c1ccc(F)cc1`, the outcome in experiment [1], in experiment [2] and in [3] was inactive.

`C[C@@H](NC(=O)C[C@@H]1CC[C@H]2[C@@H](COC[C@@H](O)CN2Cc2cc(F)ccc2F)O1)c1ccccc1`: the outcome in experiment [1], in experiment [2] and in experiment [3] was inactive.

In the case of `C[C@@H]1CN([C@@H](C)CO)C(=O)c2cccc(NS(C)(=O)=O)c2O[C@@H]1CN(C)C(=O)Nc1ccc2c(c1)OCO2`, the call in [1], in experiment [2] and in [3] was inactive.

As for `CNC(=O)CN(c1ccc(C)cc1)S(=O)(=O)c1ccccc1`, the outcome in experiment [1], in [2] and in experiment [3] was inactive.

In the case of `C[C@@H]1CN([C@@H](C)CO)C(=O)c2cc(NS(=O)(=O)c3ccc(F)cc3)ccc2O[C@@H](C)CCCCO[C@H]1CN(C)S(=O)(=O)c1ccc(F)cc1`, the outcome in experiment [1], in [2] and in experiment [3] was inactive.
